SMILES strings stand for the structures. Screen size: about 300,000 compounds; about 5,200 (1.7%) were called active. The sample holds actives, similar compounds and a random draw of the others, so the mix is not that of the screen. Unmarked numbers belong to inactive results.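 Rule for the calls: active = mean replicate activation of at least 50% with a set share of replicates each reaching 50%; inconclusive = only one of those two conditions met; inactive = mean below 50% and too few replicates reaching it.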

This assay can be described thus: HSF-1 activators, primary screen, NIH3T3-HGL cells, MG132 stress, luminescence, single point (AID 504408).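 Note: 0% = median of the neutral control wells and 100% = twice that signal.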 The following applies: NIH3T3-HGL HSF-1 luciferase reporter, MG132, 8 h; at 9 µM; hits give high values; 100% = twice DMSO control signal. (Reporter assays use an easily measured gene product as a stand-in for the process of interest.)
As for `CC(OC(=O)C1CC(=O)N(Cc2ccccc2)C1)C(=O)Nc1ccccc1[N+](=O)[O-]` (centres undefined), the activation was 8.17%. In the case of `Cc1ccc(NC(=O)c2cc3ccccc3o2)cc1`, the activation is 51.6% (active). The value for `OCCCNc1nc(-c2ccccc2)c2cc(Cl)ccc2n1` was -8.88%.

Consider `Cc1onc(-c2ccccc2Cl)c1C(=O)N(Cc1ccc(N(C)C)cc1)C(C)C`, for which the activation is 8.27%. In the case of `CC1Cc2ccccc2N1C(=O)CSc1nc2ccccc2o1` (centres undefined), the activation was 67.8% (active). Regarding `COc1ccc(F)cc1S(=O)(=O)NCC(c1ccc2c(c1)OCO2)N1CCN(C)CC1` (centres undefined), the activation is 7.05%. The value for `COn1c(-c2ccc(Cl)cc2Cl)nc2ncccc21` was 22.3%. As for `CCN(CC)CCn1c2c(c(SCC(=O)Nc3nc4ccccc4s3)nc1=O)CCCC2`, the activation is -7.63%.

In the case of `O=C(COc1ccc(Cl)cc1)Nc1ccccc1CO`, the activation was 3.44%. The value for `COc1ccc(NC(=O)c2cc(-c3cc(OC)c(OC)c(OC)c3)nc3ccccc23)c(OC)c1` was -3.17%; that for `COc1ccc(N2CCN(C(=O)/C(C#N)=C/c3ccccc3)CC2)cc1` was -4.53%; that for `Cc1nc(C)c(C(=O)N(c2ccc(C)c(C)c2)C(C(=O)NCc2ccco2)c2ccccc2)s1` (centres undefined) was -5.39%. Take `CCOC(=O)CC1C(=O)NCCN1c1nc2c(C)cccn2c(=O)c1/C=C1\SC(=S)N(C(C)CC)C1=O` (centres undefined): the activation was -29%. On to `Cc1ccc(S(=O)(=O)N(Cc2cccc([N+](=O)[O-])c2)C(=O)N2CCN(C)CC2)cc1`, for which the activation is 17.1%.

Turning to `COc1ccc(C(=O)Nc2ccnn2C2CCN(Cc3ccncc3)CC2)cc1`, the activation was 0.31%.

For `Cc1ccc(/C=C/C(=O)Nc2cc(S(=O)(=O)N3CCCCCC3)ccc2OCC(F)(F)F)o1`, the activation was 2.76%. For the compound `Cc1ccc(O)c(NC(=O)COc2cc(C)ccc2C)c1`, the activation was 76.7% (active). For the compound `Cc1ccccc1N1CC(C(=O)Nc2ccc(S(=O)(=O)N3CCCC3)cc2)CC1=O` (centres undefined), the activation is 9.12%.

For the compound `c1ccc(-c2c[nH]c(-c3ccccc3)c2)cc1`, the activation is -83.8%.

Regarding `COc1ccc(C(=O)Nc2ccccc2C(=O)NCc2ccco2)cc1`, the activation was 10.2%. `Oc1c(C(c2ccccn2)N2CCOCC2)ccc2cccnc12` (centres undefined): the activation is 73.3% (active). Take `Cc1ccc(S(=O)(=O)N2CCN(C(=O)c3ccc(-n4cncn4)c([N+](=O)[O-])c3)CC2)cc1`: the activation is -21.4%. The value for `CCN1C(=O)[C@H]2[C@@H](c3ccc(C)cc3)N3C(=O)N(c4cccc(Br)c4)C(=O)[C@@]3(CC)[C@H]2C1=O` was -10.8%; that for `O=C(c1ccccc1F)N1CCN(S(=O)(=O)c2ccc(Br)cc2)CC1` was -5.95%; that for `COc1cc(/C=N/O)ccc1OCc1ccc([N+](=O)[O-])cc1` was 118% (active). Consider `Cc1cc(C)c(C#N)c(SCc2[nH]nc3c2C(c2ccccc2)C(C#N)=C(N)O3)n1` (centres undefined), for which the activation is 64% (active). Take `CCOc1ccc(S(=O)(=O)Nc2cccc(C(=O)NCC3(N4CCCCC4)CCCCC3)c2)cc1`: the activation is -4.45%. Turning to `C=CCNC(=O)C1CC2c3ccccc3C1c1ccccc12` (centres undefined), the activation was 0.377%. The value for `CN(c1cccc(NC(=O)Nc2ccc(Cl)cc2)c1)S(C)(=O)=O` was 115% (active); that for `Cc1nc2ccccc2cc1C(=O)N/N=C/c1ccc([N+](=O)[O-])cc1` was 10.7%; that for `Cc1ccc(OCCNC(=O)CNC(=O)c2ccc(C)c(C)c2)cc1` was 16.2%.

As to `CCc1ccccc1N(CC(=O)NCCSCc1ccco1)S(C)(=O)=O`, the activation is 6.86%. In the case of `Cc1nn(C)c(C(=O)NNC(=S)NC2CCCCC2)c1Cl`, the activation was 22.3%. For the compound `Cc1ccc(-n2nc3ccc(NC(=O)/C=C/c4ccco4)cc3n2)cc1C`, the activation is 21.6%. Take `Cc1c(C(=O)NCc2ccccc2)cnn1-c1ccccc1`: the activation was 2.05%. As for `CCN1CCN(C(=O)N(Cc2ccc(Cl)cc2)S(=O)(=O)c2ccc(C)cc2)CC1`, the activation is 0.289%.

In the case of `Cc1ccc(O)c(NC(=S)NC(=O)COc2ccc(Br)cc2)c1`, the activation is 12.4%. The value for `CC1CCCCC1NC(=O)/C(C#N)=C/C=C/c1ccccc1[N+](=O)[O-]` (centres undefined) was 53.4% (active); that for `COc1cc(-c2nnc(NC(=O)C3=COCCO3)o2)cc(OC)c1OC` was -3.05%. The value for `O=C(NCCCn1ccnc1)c1cc(-c2ccccc2)on1` was 52.5% (active); that for `CC(=O)Nc1cccc(C(=O)OCC(=O)NCc2cc(C)c(O)c(C)c2)c1` was 3.6%. In the case of `Cc1cccc(C2C3=C(CCCC3=O)N=C3c4ccccc4C(=O)C32)c1` (centres undefined), the activation is 78.2% (active). In the case of `Cc1ccc(-c2nnn(CC(=O)N(Cc3ccco3)C(C(=O)NC(C)(C)C)c3ccncc3)n2)o1` (centres undefined), the activation is 10.4%. Take `COc1ccc(-c2nnc3ccc(SCc4ccccc4)nn23)cc1`: the activation is 16%. Next, `N#CC1(NC(=O)COC(=O)Cc2n[nH]c(=O)c3ccccc23)CCCCC1`: 3.96%; `Cn1ccsc1=NC(=O)c1cc(S(=O)(=O)N2CCOCC2)ccc1Cl`: 0.095%; `O=C(CCN1C(=O)c2ccccc2C1=O)C1=NN[C@@H]2C(=O)N(c3ccc(F)cc3)C(=O)[C@H]12`: 67.2% (active). Turning to `O=C(Nc1ncccc1O)c1ccc(S(=O)(=O)N2CCCC2)cc1`, the activation is 2.49%. Next, `N#Cc1cccc(OC(=O)c2ccc3c(=O)n4c(nc3c2)CCC4)c1`: -0.984%. In the case of `O=S(=O)(O)Oc1c[nH]c2ccccc12`, the activation is -0.476%. In the case of `COc1ccc(NC(=O)CN(C)C(=O)/C=C/c2cn(Cc3ccccc3)nc2-c2cccnc2)cc1`, the activation was 1.78%.

Turning to `CC(=O)c1sc(NC(=O)CCCOc2ccccc2C)nc1C`, the activation was 35.1%. `CCOc1ccc(N/C=C/C(=O)c2ccccc2)cc1`: the activation is 23.5%. For `Cc1cccc(Oc2c([N+](=O)[O-])c(=O)n(C)c3ccccc23)c1`, the activation is 110% (active).

For `CCOC(=O)c1c(Cc2ccc(Cl)cc2)c[nH]c1C`, the activation is 87.7% (active). As to `COc1cccc(N2CC(NS(=O)(=O)c3ccc(Cl)cc3)CC2=O)c1` (centres undefined), the activation is 11.2%. Consider `CC(=O)Nc1cccc(C(=O)OCC(=O)Nc2nnc(-c3ccccc3)o2)c1`, for which the activation was -13.5%. Take `COc1ccccc1C(=O)NCCC(=O)NC(C)CCc1ccccc1` (centres undefined): the activation was 0.822%.

For the compound `COc1ccc(C(=O)NCC2CCCN2S(=O)(=O)c2cccs2)cc1OC` (centres undefined), the activation is -9.4%.

`Cc1ccc(F)c(NC(=O)CCOc2ccccc2C)c1`: the activation was 7.19%. With `CCc1nnc(NC(=O)/C=C/c2ccc(C)o2)s1`, the activation is 3.89%. Next, `CCOc1cc(/C=C/c2nc3ccccc3c(=O)[nH]2)cc(Br)c1OC`: 14.8%; `CC1(C)C/C(=N/Nc2ccc([N+](=O)[O-])cc2[N+](=O)[O-])C(C)(C)O1`: -1.15%. On to `O=C(Cc1nc2ccccc2[nH]c1=O)c1ccc(Cl)cc1`, for which the activation was 74.3% (active). Turning to `CCOC(=O)C1=C(CN2CCc3ccccc32)NC(=O)NC1c1cc(C)ccc1C` (centres undefined), the activation was 15.2%. For the compound `Cc1onc(-c2ccccc2Cl)c1C(=O)OCc1nnc(-c2ccccc2)o1`, the activation is 23.4%. Regarding `Cc1ccc(NC(=S)NC(=O)/C=C/c2ccc(Cl)cc2)cc1`, the activation was 8.91%. Regarding `S=C(c1ccccc1)N1CCCC1`, the activation was 0.831%. In the case of `Cc1ccc(S(=O)(=O)N(C)C)cc1NC(=O)COC(=O)c1c(C)noc1C`, the activation was 63.2% (active). `N#CCCN(C(=O)COC(=O)C1CCN(c2ccc(C(F)(F)F)cn2)CC1)c1ccc(F)cc1`: the activation was 9.78%. Regarding `Cc1ccc(-c2csc(NC(=O)Cn3[nH]c(=O)c4ccccc4c3=O)n2)cc1`, the activation is -17.7%. Regarding `COC(=O)c1ccc(SCc2ccccc2)nc1`, the activation is 18.6%. As to `Cc1onc(C(=O)NCc2ccc(F)cc2)c1[N+](=O)[O-]`, the activation was 8.38%.

For the compound `Cc1ccc(C)c(NC(=O)COC(=O)Cn2c(C)csc2=O)c1`, the activation is -8.55%. Next, `COc1ccc(C2CC(c3cccs3)=NN2C(=O)CCC(=O)O)cc1OC` (centres undefined): -17.8%. The value for `CCOc1ccc(S(=O)(=O)N2CCN(C(=S)NCC3CCCO3)CC2)cc1` (centres undefined) was -5.36%.

Regarding `Fc1ccc(-c2csc(-c3ccc(C4SCCS4)cc3)n2)cc1F`, the activation was 23.4%. In the case of `Cc1ccc(-c2nc3ccccc3[nH]2)cc1N`, the activation is 36.7%. Take `Cc1ccc(-c2cc(=O)[nH]c(NCc3ccccc3)n2)cc1`: the activation was 11.6%.

`COc1cccc(NC(=S)NCc2ccccn2)c1`: the activation is 15.3%. Regarding `O=C(Cn1nc(CNc2ccc(Cl)cc2)[n+]2c1CCCCC2)c1ccc(Cl)cc1`, the activation is 19.7%.

On to `Cc1cccc(NC(=O)c2cc([N+](=O)[O-])ccc2N2CCN(C)CC2)c1`, for which the activation is 13.9%. On to `COc1ccc(NC(=O)CN(C)C(=O)c2cc(-c3ccc(C)o3)nc3ccccc23)cc1`, for which the activation is 19.7%. Turning to `Cc1cc(=O)oc2cc(NC(=O)C(C)Oc3ccccc3)ccc12` (centres undefined), the activation was -3.4%.

Regarding `CNC(=O)c1ccc(NC(=O)c2cccc(C(F)(F)F)c2)cc1`, the activation was 9.95%. On to `COCCCNC(=O)/C=C/c1ccc(OCc2c(F)cccc2Cl)cc1`, for which the activation was 0.816%. For `Cc1ccc(O)c(CNc2nc3ccccc3[nH]2)c1`, the activation is 83.1% (active). Turning to `COc1ccc(C2CC(c3ccccc3)=NN2C(=O)c2ccc(Cl)c([N+](=O)[O-])c2)cc1` (centres undefined), the activation was 73.2% (active). Turning to `COc1ccccc1OCCCCCCN1CCN(C)CC1`, the activation is -3.8%. In the case of `O=C(COc1ccccc1F)Nc1nc(-c2ccccn2)cs1`, the activation was -13.1%. As to `Cc1cc(=O)[nH]c(SCC(=O)Nc2ccc(Br)cc2)n1`, the activation is 2.91%. `Cc1ccc(-c2cn3cc([N+](=O)[O-])ccc3n2)cc1`: the activation is 29.6%.

In the case of `O=C(COC(=O)CNS(=O)(=O)c1ccc(F)c(F)c1F)NC1CCCC1`, the activation was -12.4%. For the compound `O=[N+]([O-])C(=c1ccc2c(c1)N1C3=C(CCCC3)CC3CCCCC31N=2)[N+](=O)[O-]` (centres undefined), the activation is 74.2% (active). Turning to `CCCn1nc(C(=O)NNC(=O)CCOc2ccccc2OCC)c2ccccc2c1=O`, the activation is 2.86%. As to `Clc1ccc(Nc2ccc3ccccc3n2)cc1`, the activation is 5.69%. As for `O=C1CN(c2nc(-c3ccccc3)c3cc(Br)ccc3n2)c2ccccc2N1`, the activation is -21.4%. The value for `Cc1ccc(OCC(=O)Nc2ccc(N3CCN(C(=O)c4ccco4)CC3)cc2)c(C)c1` was 67.8% (active); that for `COc1ccc(C2=NN(C(C)=O)C(c3ccccc3)C2)cc1` (centres undefined) was 21.6%.

These data come from PubChem BioAssay AID504408 (Broad Institute, 2011).
